Assay results: PubChem BioAssay AID2462 (Broad Institute, 2010)
Out of some 330,000 compounds screened, about 220 (0.067%) were called active.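 The calls were made as follows: active = over half of replicate activation scores above 10%, or exactly half above 10 with the replicate mean above 10; inconclusive = replicate mean below 10 yet half the replicates above 10; inactive = over half of replicates below 10.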 What follows is part of a selection rich in actives, with near analogues and random picks from the rest.

Assay: caspase 3/7 activation in MEF A1-2A-BIM cells, primary screen, A1 inhibitor project, cell-based, luminescence, HTS (AID 2462)
Conditions: Caspase-Glo 3/7 luminescence, 3 h, hits give high values, percent of clofoctol response, vehicle zero, concentration not given here

Caspase activation, inactive:
COc1cccc(NC(=O)CN(C)C(C)C(=O)Nc2ccc(C#N)cc2)c1 (centres undefined) 0.554%
CC(=O)Nc1ccc(C(=O)OCC(=O)Nc2ccc([N+](=O)[O-])cc2C(F)(F)F)cc1 0.347%
O=C(NCCN1CCN(C(=O)c2cccc([N+](=O)[O-])c2)CC1)C(=O)NCc1ccc(Cl)cc1 -0.117%
COc1cc(C2C(N3C(=O)c4ccccc4C3=O)C(=O)N2c2ccc(C)c(C)c2)cc(OC)c1OC (centres undefined) 0.266%
Cc1cccc(N2CC(C(=O)Nc3ccccc3N3CCCC3)CC2=O)c1C (centres undefined) -0.198%
CSCC[C@H](NC(=O)NCCc1ccc(F)cc1)C(=O)O 0.319%
COC(=O)Cn1cc(/C=C/[N+](=O)[O-])c2ccccc21 1.03%
O=c1c2ccccc2ccc2ccc(P(=O)(O)O)cc12 0.843%
Cc1cc(NC(=O)CSc2nc3ccccc3n2CC(C)C)no1 0.633%
Cc1[nH]n(-c2ccccc2)c(=O)c1CCOC(=O)c1ccc(C(F)(F)F)cc1 0.514%
Cc1cc(C(C)(C)C)cc(S(=O)(=O)Nc2ccc(C(=O)O)cc2)c1C -0.667%
COc1ccc(C[C@H]2CN3C(=NC[C@H]3C)N2CCNC(=O)CCC2CCCCC2)cc1 0.277%
O=C(NC1CCCCC1)C1CCC(CNS(=O)(=O)c2ccccc2)CC1 (centres undefined) 0.134%
COc1ccc(CCNC(=O)CN(C)S(=O)(=O)c2ccc3nc(C)sc3c2)cc1OC -2.31%
CCOC(=O)CSc1nc(C)cc2c1C(=O)OC2 0.711%
Cc1ccc(-n2ncc3c2CC(C)(C)CC3NC(=O)CCc2cnn(C)c2)cc1 (centres undefined) 0.222%
O=C(CCc1n[nH]c(=O)[nH]c1=O)N/N=C/c1ccc(Br)o1 -0.493%
CC(NCC(=O)Nc1ccccc1C(=O)NC1CC1)c1ccccc1Cl (centres undefined) 0.355%
O=C1CCCc2nn(-c3ccccc3)nc21 -0.0976%
O=C(O)CC1S/C(=N\N=C/c2ccccc2O)N(c2ccc(O)cc2)C1=O (centres undefined) 0.687%
O=C(c1ccc(F)cc1)c1c[nH]c(C(=O)NCc2cccnc2)c1 0.0496%
CN(C)c1ccc(Nc2c3c4c(cccc4n(C)c2=O)C(=O)c2ccccc2-3)cc1 -0.124%
CC[N+](C)(CC)CCC[n+]1c(-c2ccccc2)c2cc(N)ccc2c2ccc(N)cc21 2.85%
CSc1ccc(/C=C2\NC(=O)NC2=O)cc1 -0.861%
O=C1Nc2c(Br)cc(Br)cc2C1(O)N1CCOCC1 (centres undefined) -1.16%
CC(C)C[C@H](NC(=O)N1CC(=O)Nc2ccccc21)C(=O)N[C@H](Cc1ccccc1)C(=O)O 0.252%
CC(=O)c1ccccc1NC(=O)C1CC(=O)N(c2ccc3c(c2)OCCO3)C1 (centres undefined) 0.41%
CC(C)n1cnc2c(NCc3ccccc3)cc(N[C@@H](CO)Cc3ccccc3)cc21 -2.12%
COc1ccc(C2C(C#N)=C(N)Oc3cc(N)ccc32)cc1OC (centres undefined) 0.292%
CCCN(c1ccc(C)cc1)c1nc(=O)c2cccnc2s1 0.23%
CCOc1ccc(Br)cc1S(=O)(=O)Nc1ccc(S(=O)(=O)Nc2cc(C)on2)cc1 1.21%
Cc1cc(C)nc(NNC2=CC(=O)CC(C)(C)C2)n1 -0.196%

Caspase activation, active:
Cc1cc(NC(=O)CSc2nc3cc(Cl)ccc3c(=O)n2Cc2ccco2)no1 29.5%
Cc1ccc(C(=O)Nc2nnc(C3=COCCO3)o2)cc1C 44.6%
